This is an account of results in PubChem BioAssay AID488841 (Sanford-Burnham Center for Chemical Genomics, 2010).

Broadly, the inhibition is the change of the read-out against control, counted positive when it falls.

Among all 1,400 compounds or so, about 380 (27%) were called active. This is one part of the list. Values without a mark were called inactive.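 The calls were made as follows: active = mean inhibition above 50% across duplicate retests at 10 µM; inactive = the rest.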

The assay in a line: inhibition of NALP1/ASC/caspase-1 reporter signal in yeast, confirmation, NALP1 inhibitor project, S. cerevisiae, luminescence, single concentration (AID 488841).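 Also: plate controls were DMSO in galactose medium for no effect and cells in plain SD medium for full effect.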 As to conditions: S. cerevisiae NALP1/ASC/Caspase-1 reporter, beta-gal luminescence; at 10 µM; hits give high values.
For `CC1CCN(C(=O)/C=C/c2ccc(C(C)(C)C)cc2)CC1`, the inhibition is 54.6% (active).

For the compound `Oc1c(Cl)cc(Cl)c2c1NCCC2`, the inhibition is 41.9%. The same measure for `CCOC(=O)C1CCN(C(=O)c2cc3cc4cc(OC)ccc4nc3o2)CC1`: 45.9%. With `COc1ccc(NC(=O)N2CCC(CO)(CC3CCCCO3)CC2)c(OC)c1` (centres undefined), the inhibition was 29.4%. The same measure for `Cc1cccc(C(=O)NCc2ccc(S(N)(=O)=O)cc2)c1[N+](=O)[O-]`: 36.4%; for `O=C1c2ccccc2C(Nc2ccc(Cl)cn2)N1Cc1ccccc1` (centres undefined): 55.5% (active).

For `Cc1ccc(N/C=C/C(=O)C(C)(C)C)c(O)c1`, the inhibition was 31.6%. The same measure for `Cn1ncc(S(=O)(=O)Cc2ccccc2)c(Cl)c1=O`: 21.1%. The same measure for `CCCCNC(=O)C(=O)N/N=C/c1cccc(Br)c1`: 45.6%; for `Cc1ccc(CN(C(=O)CNC(=O)c2cccs2)C(C(=O)NCC2CCCO2)c2ccccc2)cc1` (centres undefined): 20.4%; for `O=C(c1cccc([N+](=O)[O-])c1)n1nc(-c2ccccc2)nc1NCc1ccccc1`: 37%.

Consider `O=C(Nc1ccc(Cl)cc1)C1=Cc2ccccc2OC1`, for which the inhibition was 48.8%. To `Cc1ccc(NC(=O)CNc2ccc(OC(C)C)cc2)cc1` belongs 50.8% (active); to `Cc1nc2cc(C(=O)NCc3ccc4c(c3)OCO4)ccc2n1-c1ccc(Br)cc1`, 43.1%.

As for `O=C(c1ccc(Br)s1)N1CCN(C/C=C/c2ccccc2)CC1`, the inhibition was 50.6% (active).

Take `O=C1/C(=C/c2cccnc2)SC(=S)N1C1CCS(=O)(=O)C1` (centres undefined): the inhibition was 44.6%.

Take `COc1ccc(NC(=S)N(C(C)C)C2CCN(C(C)C)CC2)cc1Cl`: the inhibition is 21.6%. To `Cc1ccc(-c2csc(NC(=O)c3ccc(F)cc3)c2C(=O)O)cc1` belongs 89.8% (active); to `CCOc1ccc(OCCCCn2ccnc2)cc1`, 34.5%; to `O=C(O)CC(Cn1cnnn1)c1ccccc1` (centres undefined), 25.9%.

Take `COc1ccccc1C(=O)Nc1nc2nc(-c3ccccc3)cc(=O)n2[nH]1`: the inhibition is 22.9%.

`CCn1c(SCC(=O)Nc2ccc3c(c2)OCO3)nnc1-c1cnccn1`: the inhibition is 36.9%. To `COc1ccccc1NC(=O)Nc1ccc2c(c1)nnn2C` belongs 18.6%; to `COc1ccc(OC)c(NC(=O)c2sc3nc(Cc4ccccc4)cc(C(F)(F)F)c3c2N)c1`, 23.5%; to `O=C(COc1ccc(CO)cc1Cl)Nc1ccc(F)cc1`, 25.6%. The same measure for `O=C(Nc1ccc2oc(-c3ccccc3)nc2c1)c1ccco1`: 86.7% (active); for `CCOC(=O)c1ccc(N2CCOCC2)c(NC(=O)COCC(=O)O)c1`: 16.1%; for `O=C1CC(Sc2nnnn2-c2ccccc2)C(=O)N1c1cccc(Cl)c1` (centres undefined): 59.5% (active).

Consider `O=C(Nc1nccs1)c1sc2ccccc2c1Cl`, for which the inhibition was 61.4% (active). To `CN(C)C(CNC(=O)CCCOc1ccccc1)c1ccco1` (centres undefined) belongs 30.6%; to `Clc1ccc(OCCN2CCCCC2)cc1Cl`, 39.4%. For the compound `CC(NC(=O)/C(C#N)=C/c1ccc(Cl)c([N+](=O)[O-])c1)c1ccccc1` (centres undefined), the inhibition was 51.1% (active).

In the case of `Cn1cc(C(=O)NCc2ccc(F)cc2)c(=O)c2cc(S(=O)(=O)N3CCCCC3)ccc21`, the inhibition is 32.6%. The same measure for `COC(=O)c1cc(=O)n(-c2ccc(F)cc2)c(=Nc2ccc(F)cc2)s1`: 33.2%. To `CSC1=N/C(=C\c2cccnc2)C(=O)N1c1ccccc1` belongs 30.7%. The same measure for `C=C(C)C1Cc2c(C)nn(-c3ccccn3)c2C1` (centres undefined): 2.3%; for `O=C(Nc1ccc2nc3ccccc3nc2c1)c1ccccc1`: 70.2% (active); for `CN1CCN(S(=O)(=O)c2ccc(Br)c3nsnc23)CC1`: 19.9%. `O=[N+]([O-])c1cc(Cc2ccccc2)cc(C=Nc2ccc(N3CCOCC3)cc2)c1O`: the inhibition was 47.5%.

For the compound `COc1cc(NC(C)CCCN)c2ncccc2c1Oc1ccccc1` (centres undefined), the inhibition was 25.8%. Consider `Cc1cccc(Oc2nc(CN3CCOCC3)nc3sc4c(c23)CCCC4)c1`, for which the inhibition is 51.5% (active).

With `Cn1cc(S(=O)(=O)N2CCN(c3cccc(C(F)(F)F)c3)CC2)c(=O)n(C)c1=O`, the inhibition was 7.85%. On to `CN(C)CCCN(C(=O)c1ccc2c(c1)CCCC2)c1nc2ccc(F)cc2s1`, for which the inhibition is 64.8% (active).

Turning to `Cc1c(C(=O)N2CCOCC2)[nH]c2ccc(OCc3ccccc3)cc12`, the inhibition was 29.4%.

In the case of `CCN1CCN(C(=O)N[C@@H](C(=O)N[C@@H]2C(=O)N3[C@@H]2SC(C)(C)[C@@H]3C(=O)O)c2ccccc2)C(=O)C1=O`, the inhibition was 45.5%. As for `COC(=O)c1cc(=O)n(-c2c(Cl)cc(C(F)(F)F)cc2Cl)[nH]1`, the inhibition is 28.1%. To `CC1Cc2ccccc2N1CC(=O)Nc1ccc2c(c1)OC(F)(F)O2` (centres undefined) belongs 30.3%; to `CN(C)C(=N)c1n[nH]nc1SCc1ccccc1`, 19.9%. Regarding `CCCCCC(=O)Nc1ccc2oc(-c3cccnc3)nc2c1`, the inhibition was 44.2%. The same measure for `CCc1ccc(C(=O)NCc2ccc(Cl)cc2Cl)cc1`: 57.4% (active); for `Cn1c(=O)c2c(nc(Sc3ncccn3)n2Cc2ccccc2Cl)n(C)c1=O`: 29.4%; for `NNC(=S)NCc1cccnc1`: 24.5%. The same measure for `CC(C)CCN(C(=O)Nc1ccccc1)C(C)c1cccs1` (centres undefined): 29.9%; for `COc1ccc(/C=C(/C(=O)c2cccs2)N2C=CC=CC2=C(C#N)C#N)cc1`: 38.4%. `Clc1ccc2c(N/N=C/c3cccc(Br)c3)ccnc2c1`: the inhibition is 42.9%. For the compound `O=C(CN1CCCCC1)Nc1cccc(Oc2ccccc2)c1`, the inhibition was 25.9%. To `Cc1ccc(-n2c(Cl)c(Cl)nc(Cl)c2=O)cc1` belongs 100% (active). For `CC1(C)CC(=O)C2=C(C1)OC(N)=C([N+](=O)[O-])C2c1cccs1` (centres undefined), the inhibition was 42.5%. Take `Cc1ccc2occ(C(=O)c3ccco3)c(=O)c2c1`: the inhibition was 58.4% (active). With `COC(=O)C1(C(C[N+](=O)[O-])c2ccc(C)cc2)C(=O)NCC1c1ccco1` (centres undefined), the inhibition is 29.4%. To `Cc1nc([N+](=O)[O-])c(Br)n1CC(=O)c1ccc(Cl)cc1` belongs 37.6%; to `O=C1NC(c2ccccc2)Nc2c1sc(=S)n2-c1ccccc1` (centres undefined), 25.1%. The same measure for `N=c1ccn(Cc2ccc(Cl)cc2Cl)cc1`: 35.2%. To `CCOC(=O)c1c(C)n(C)c2cc(-c3ccc(C)cc3)c(O)cc12` belongs 24.9%.
